Compound activity from PubChem BioAssay.
This is a sample that favours compounds with a hit; in the whole collection about 4.3% have one here.
sPLA2-III inh – human group III sPLA2 inhibitors, primary screen, biochemical, QFRET, BODIPY PC-A2 liposome substrate; Group 3 secretory phospholipase A2 (Homo sapiens), Q9NZ20; inhibition, % at 12.2 µM; QFRET BODIPY PC-A2 liposome hydrolysis, fluorescence; actives 0.56% (n = 370,000);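 active = inhibition above mean plus 3 SD of compounds lying within the high and low control bounds, cut at about 19% in these data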
NR3A LBD binder – binders of NR3A ligand-binding domain, primary screen, biophysical, differential scanning fluorimetry, uHTS; Glutamate receptor ionotropic, NMDA 3A (GRIN3A) ligand-binding domain; NR3A LBD differential scanning fluorimetry, Tm shift; 0% = protein alone, 100% = glycine-bound protein; Tm shift relative to glycine control, % at 25 µM; actives 2.5% (n = 340,000);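 active = melting temperature shift of at least 10% of the positive control shift, at one fixed dose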
FAS TE block – FAS thioesterase domain inhibitors, primary screen, biochemical, fluorescence intensity, uHTS; inhibition, % at 15 µM; recombinant FAS-TE, OMFH fluorogenic substrate, fluorescence endpoint; Fatty acid synthase (Homo sapiens), P49327; actives 0.67% (n = 360,000);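 active = compounds whose normalised, plate-corrected inhibition of enzyme fluorescence in the single-dose primary screen is 50% or more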
ADAM10 inh – human ADAM10 inhibitors, primary screen, biochemical, QFRET, HTS | AID 720582, 2013 | actives 0.62% (n = 370,000) | inhibition, % at 7 µM | recombinant ADAM10, EDANS/DABCYL FRET peptide cleavage, 3 h;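 active = inhibition above a per-campaign cutoff equal to the mean of compounds falling between control-based bounds plus 3 SD, cut at about 20% in these data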
ADAM17 inh – ADAM17 inhibitors, primary screen, biochemical, QFRET | inhibition, % at 6.95 µM | recombinant ADAM17, EDANS/DABCYL FRET peptide cleavage | AID 720648, 2013 | actives 0.83% (n = 370,000) | Disintegrin and metalloproteinase domain-containing protein 17 (Homo sapiens), P78536;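 active = inhibition above the mean of compounds lying between control limits plus 3 SD, set per campaign, cut at about 8.5% in these data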
Target sequence (P78536 215-824 limits assumed): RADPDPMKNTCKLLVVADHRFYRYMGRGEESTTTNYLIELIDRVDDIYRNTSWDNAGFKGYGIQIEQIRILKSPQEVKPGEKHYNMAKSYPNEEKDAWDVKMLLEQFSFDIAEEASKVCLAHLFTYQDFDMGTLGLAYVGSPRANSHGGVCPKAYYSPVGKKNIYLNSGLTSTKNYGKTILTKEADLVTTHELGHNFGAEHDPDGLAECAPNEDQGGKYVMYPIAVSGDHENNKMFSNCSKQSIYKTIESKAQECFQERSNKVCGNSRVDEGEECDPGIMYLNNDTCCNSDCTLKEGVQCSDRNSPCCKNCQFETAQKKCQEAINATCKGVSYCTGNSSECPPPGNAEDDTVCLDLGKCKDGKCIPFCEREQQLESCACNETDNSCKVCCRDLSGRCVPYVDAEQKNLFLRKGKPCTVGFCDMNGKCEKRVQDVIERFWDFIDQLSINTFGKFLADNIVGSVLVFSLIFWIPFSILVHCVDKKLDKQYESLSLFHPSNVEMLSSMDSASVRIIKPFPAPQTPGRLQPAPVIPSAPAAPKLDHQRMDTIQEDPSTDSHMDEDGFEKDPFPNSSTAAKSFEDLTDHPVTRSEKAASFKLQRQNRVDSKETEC
ADAM10 ctr – ADAM10 inhibitors, counter-screen for ADAM17 exosite inhibitor project, biochemical, FRET, human ADAM10. actives 47% (n = 2,900). inhibition, % at 6.95 µM. recombinant ADAM10, EDANS/DABCYL FRET peptide cleavage, 3 h. AID 743256, 2014. shares compounds with ADAM17 inh;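 active = mean inhibition over the triplicate runs exceeds the activity threshold set in the earlier primary screen, cut at about 20% in these data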
ADAM17 confirm – ADAM17 inhibitors, hit retest, confirmation, biochemical, QFRET peptide cleavage | shares compounds with ADAM17 inh | recombinant ADAM17, EDANS/DABCYL QFRET peptide cleavage | inhibition, % at 6.95 µM | actives 65% (n = 2,900);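 active = mean inhibition across replicates above the hit cutoff set in the primary screen, cut at about 8.5% in these data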
Of the large screens only hits and unclear results are named; the others gave an inactive call (follow-up assays come after a bar, where shown).

O=c1oc2ccc(NS(=O)(=O)c3cccc4cccnc34)cc2s1	ADAM17 inh 12 | ADAM10 ctr inactive | ADAM17 confirm inactive
O=C(C[n+]1ccccc1)Nc1nc2ccccc2s1	ADAM17 inh 9.4 | ADAM10 ctr inactive | ADAM17 confirm 15
COc1ccccc1-c1cc(C(=O)Nc2sc3c(c2C#N)CCC(C)C3)c2ccccc2n1 (configuration not stated)	ADAM17 inh 9.9 | ADAM10 ctr inactive | ADAM17 confirm inactive
CSCCC(NC(=O)c1cccc(S(=O)(=O)N2CCOCC2)c1)c1nc2ccccc2[nH]1 (configuration not stated)	ADAM17 inh 10 | ADAM10 ctr inactive | ADAM17 confirm inactive
CC(=O)N1C[C@@H](CN2C(=O)CCC2=O)[C@@H]2C[C@H]1c1ccccc1N2C	none (no result: NR3A LBD binder, FAS TE block)
CCCC(=O)Nc1nc(-c2ccc3c(c2)CCN3S(C)(=O)=O)cs1	none
CCCCCCCCCCOC(=O)Cn1c(COc2ccccc2)[n+](C)c2ccccc21	none
CCCCC[C@H](C)N1C[C@H](COCc2ccccc2)Oc2cc(N3CC[C@H](O)C3)ccc2S1(=O)=O	none (no result: NR3A LBD binder)
CCCCCN1CC(O)=C(c2nc3ccccc3[nH]2)C1=N	ADAM17 inh 10 | ADAM10 ctr inactive | ADAM17 confirm inactive
CCCC[C@H]1C2CC(OC(=O)Nc3ccccc3)C(C2)[C@H]2CCCCN21 (some centres not stated)	none (no result: NR3A LBD binder, FAS TE block)
CC(COc1cccc(F)c1)CN1CCC(C(O)(c2ccccc2)c2ccccc2)CC1 (configuration not stated)	ADAM17 inh 9.8 (no result: NR3A LBD binder, FAS TE block) | ADAM10 ctr inactive | ADAM17 confirm inactive
O=C(CCC(=O)Nc1ccc(F)cc1)N/N=C/c1ccccc1O	none
COCC(=O)N1[C@H](CO)[C@@H](c2ccc(-c3cccnc3)cc2)[C@H]1CN(C)S(=O)(=O)c1ccccc1[N+](=O)[O-]	none (no result: NR3A LBD binder, FAS TE block)
COc1ccccc1NS(=O)(=O)c1cc(NC(=O)C(C)C)ccc1N1CCCCC1	none
O=[N+]([O-])c1ccc(O)c(/C=N/n2cnnc2)c1	ADAM17 inh 9.2 | ADAM10 ctr inactive | ADAM17 confirm inactive
COC(=O)C1=C(C(=O)OC)SC2(S1)C(C(=O)OC)=C(C(=O)OC)SC1=C2c2cccc(C)c2NC1(C)C	ADAM17 inh 13 | ADAM10 ctr inactive | ADAM17 confirm 11
CCCC1(CCC)NC(=O)N(CC(=O)Nc2ccc(Cl)c(S(=O)(=O)N3CCOCC3)c2)C1=O	ADAM17 inh 15 | ADAM10 ctr inactive | ADAM17 confirm inactive
O=C(CC(c1ccccc1)c1ccccc1)Nc1ccc2c(c1)OCCO2	ADAM17 inh 12 | ADAM10 ctr inactive | ADAM17 confirm 14
COC(=O)C1=C(C(=O)OC)[C@@]2([C@@H](Cc3ccc(C)cc3)Nc3ccccc3)C=C[C@@H]1O2	none (no result: NR3A LBD binder, FAS TE block)
CC(NC(C)c1ccccc1Cl)C(=O)Nc1cccc(S(=O)(=O)N2CCCCC2)c1 (configuration not stated)	ADAM17 inh 11 | ADAM10 ctr inactive | ADAM17 confirm 10
NC(=O)CC[C@@H]1NC(=O)[C@H](CO)NC(=O)c2cc([N+](=O)[O-])cc(I)c2OCC[C@@H](C(N)=O)NC1=O	ADAM17 inh 10 | ADAM10 ctr inactive | ADAM17 confirm inactive
C=C(C)Cn1c(SCC(=O)N/N=C(\C)c2ccc([N+](=O)[O-])cc2)nnc1-c1ccc(Br)cc1	none (no result: NR3A LBD binder, FAS TE block)
